Experimental data as given in ChEMBL document CHEMBL3988442, “University of Dundee, Small-Polar-MMV Screening Library” (2021).
About 13,000 (27%) of roughly 48,000 compounds showed an effect of 50% or more. This is one part of the list.

Test system: Wolbachia pipientis
Assay: Anti-Wolbachia Cell-Based Screen
Format: functional
Parameters: scale not given: in the data most compounds retested in dose-response had high values
Conditions: 5 µM

| SMILES | Percent Effect [%] |
| --- | --- |
| Cn1ccc2ccc(C(=O)N3CCC[C@H]3C(=O)N3CCOCC3)cc21 | 12.68 |
| CCN(CC)S(=O)(=O)N1CCC(c2nccn2Cc2ccccn2)CC1 | 1.2 |
| COCC(=O)N1CCC2(CC1)CCn1c(-c3cccc(OC)c3)cnc12 | -17.52 |
| Cc1cc2c(cc1C)OC1(C=C2)CCN(CC(=O)N2CCOCC2)CC1 | 107.9 |
| O=C(c1ccc(O)nc1)N1CCN(C(=O)c2ccc(F)cc2F)CC1 | -4.376 |
| CCC(C)Nc1ccc2c(c1)C1(CCOCC1)C(=O)N2c1ccccc1 (configuration not stated) | 13.06 |
| Cn1cccc1C(=O)N[C@@H]1CN(S(C)(=O)=O)[C@@H]2COC[C@@H]21 | -0.3534 |
| COc1ccccc1CCNC(=O)N(C)C(C)CS(C)(=O)=O (configuration not stated) | -10.73 |
| O=C1CCCCN1CC(=O)N1CCCC(c2ccccc2)C1 (configuration not stated) | -3.382 |
| CN1CCOC(CNCc2coc(-c3cccc(Cl)c3)n2)C1 (configuration not stated) | 93.12 |
| COc1ccc(-c2cc(CN)ccc2F)c(OC)c1OC | 2.502 |
| CC(C)c1nc(NC(=O)CCCn2cccc2)n(C)n1 | -8.102 |
| CCN1CCN(C(=O)c2cc(F)cc3nc(C)c(C)nc23)CC1 | -0.6809 |
| O=C(CCSc1ccc(F)cc1)N1CCN(c2cnccn2)CC1 | -10.65 |
| Cc1nn(C)c(C)c1-c1ccnc(N(C)Cc2nc(C(C)C)no2)n1 | -10.91 |
| O=C(c1ccc2nncn2c1)N1CCCC1c1noc(C2CC2)n1 (configuration not stated) | -1.94 |
| Cc1nc(N2CCOCC2)nc2c1CN(CC(=O)N(C)C)CC2 | -19.6 |
| CCC(CC(=O)NS(=O)(=O)C(C)C)c1ccccc1 (configuration not stated) | 10.71 |
| CCOc1ccc(CNC(C)c2cccc(S(=O)(=O)NC)c2)cc1 (configuration not stated) | 0.3734 |
| CCC(=O)N1CCCC1c1nccnc1Nc1nc(C)cc(C)n1 (configuration not stated) | 4.912 |
| CC(C)c1cc(NC(=O)CN2CCCC2Cn2cccn2)on1 (configuration not stated) | -0.3726 |

| SMILES | Percent Effect [%] |
| --- | --- |
| CCN(Cc1cnc(-c2ccccn2)nc1)C1CCS(=O)(=O)C1 (configuration not stated) | -5.567 |
| COc1c(C(=O)N2CCNC(=O)C2)cnc2c1c(C)nn2C | 124.2 |
| CN(C)S(=O)(=O)N1CCCC(c2cccc(Cc3ccccc3)n2)C1 (configuration not stated) | 7.511 |
| CCOCCn1nc(C)cc1C(=O)N1CCOCC(CO)C1 (configuration not stated) | -4.092 |
| Cc1nc(C)n(CC2CCCN2c2ncnc3ccsc23)n1 (configuration not stated) | 106.3 |
| Cc1cc(CN2CCC(CNC(=O)c3noc4c3CCCC4)C2)[nH]n1 (configuration not stated) | -1.453 |
| CCn1nnnc1-c1cccc(NC(=O)CCn2cc(C)cn2)c1 | 2.601 |
| CC(C)OCCS(=O)(=O)N1CCN(Cc2cccn2C)CC1 | -8.582 |
| O=C(NC1CCCCC1)N1C[C@H]2CN(c3cnccn3)C[C@@]2(C(=O)O)C1 | -17.1 |
| CCc1nc(CCNC(=O)NC2CCC(=O)N(C)C2)sc1C (configuration not stated) | -4.769 |
| Cc1ccc(NC(=O)CCC2CC2)cc1N1CCOC1=O | -7.551 |
| CC(C)c1noc(C(C)N2CCN(c3ccc(C#N)cn3)CC2)n1 (configuration not stated) | 186.4 |
| CN(CCc1ccncc1)C1CCCN(Cc2noc(C3CC3)n2)C1 (configuration not stated) | 107.5 |
| Cc1nn(C)c(C)c1C1CCCN1C(=O)CCNS(C)(=O)=O (configuration not stated) | 101.1 |
| CCN(CC)Cc1nc2c(o1)CN(C(=O)c1ccc3[nH]ccc3c1)C2.O=CO | 2.766 |
| COc1c(CNCc2ccccc2Cn2cncn2)c(C)nn1C | -0.9882 |
| CCNc1ncc(C(=O)NCCc2csc(-c3ncccn3)n2)cn1 | -22.07 |
| O=C(NCCN1CCOCC1)c1ccc(OCc2ccccc2)nc1 | -12.09 |
| Cc1cnc(N2CCc3onc(COc4cccnc4)c3C2)nc1 | 88.9 |
| Cc1nccnc1CN1CCC2(CCCN(C3CCOCC3)C2=O)C1 (configuration not stated) | 1.539 |
| CC(C)NC(=O)N1CCC(c2nnc3n2CCNC3)CC1 | 121.8 |

| SMILES | Percent Effect [%] |
| --- | --- |
| Cc1csc(CN2CCn3c(COc4cccnc4)cnc3C2C)n1.O=C(O)C(F)(F)F.O=C(O)C(F)(F)F (configuration not stated) | 106.1 |
| NC(=O)N1CCCCCC1C1CCN(c2nccc(C(F)(F)F)n2)CC1 (configuration not stated) | -6.613 |
| c1ccc(-c2nnc(CN3CCCC3Cn3cncn3)o2)cc1 (configuration not stated) | 126.9 |
| O=C(CNc1ccccc1S(=O)(=O)C(F)F)NCc1ccco1 | 0.5887 |
| CNC(=O)C(C)CN(C)C(=O)Nc1ccc(F)c(-n2cccc2)c1 (configuration not stated) | -4.138 |
| O=C1CO[C@H]2CN(S(=O)(=O)c3ccccc3)C[C@H]2N1CC1CCCCC1 | -1.242 |
| O=C(CCC1CCCO1)NCCN1CCCCC1 (configuration not stated) | -10.6 |
| CCC(C)N(CC)C(=O)c1ccc2[nH]nnc2c1 (configuration not stated) | 122.8 |
| Cc1cnn(CC2CCCCN2CCC(=O)Nc2cc(C)on2)c1 (configuration not stated) | 2.664 |
| Cc1nc(C2CCCN2C(=O)c2cnns2)no1 (configuration not stated) | -16.56 |
| CCCS(=O)(=O)N1C[C@@H]2CN(Cc3cccs3)CCO[C@@H]2C1.O=C(O)C(F)(F)F | 8.558 |
| Oc1cc(-c2nccs2)nc(C2CCN(Cc3cccs3)CC2)n1 | 87.73 |
| COc1ccc(CN2CCc3nnc(COCCN(C)C)n3CC2)cc1.O=C(O)C(F)(F)F.O=C(O)C(F)(F)F | 131 |
| CCCc1cc(NC(=O)c2ccc(Cl)c(N3CCNC3=O)c2)n[nH]1 | 5.533 |
| Cc1nc(C)n(CC2CCCN2Cc2nc(-c3cccs3)no2)n1 (configuration not stated) | -9.424 |
| C1CC(CN2C[C@H]3CC[C@@H]2CN(Cc2nnc(C4CC4)o2)C3)C1 | 1.497 |
| O=C(O)C(F)(F)F.c1nc(COCC2CC2)c2n1CCCN(CC1CC1)C2 | -4.563 |
| CC(C)CNC(=O)C1=NOC2(CCN(Cc3ccc(C(C)C)cc3)C2)C1 (configuration not stated) | 105.9 |
| CCCN(CCC)C1(Cc2cc(-c3cccc(O)c3)on2)COC1 | -7.184 |
| O=S1(=O)NC(c2ccnc(N3CCCC3)n2)=Nc2ccccc21 | 149.4 |
